In ChEMBL document CHEMBL3433997, “St. Jude Leishmania screening dataset” (2016) one finds inhibition data, which are given here for 33 compounds.

Common to all, as to assay type: functional
Experiment [1] has as its target Solute carrier family 2, facilitated glucose transporter member 1 (Homo sapiens) (UniProt P11166). Kind of experiment: ST_JUDE_LEISH: Cytotoxicity at 2uM final concentration against transgenic Leishmania Mexicana promastigotes LmGLUT1 that are glucose transport deficient and complemented with the human glucose transporter GLUT1. Activity is measured by DNA content using SYBR green in vitro.

Experiment [2] addresses Hexose transporter 1 (Plasmodium falciparum) (UniProt O97467). Kind of experiment: ST_JUDE_LEISH: Cytotoxicity at 2uM final concentration against transgenic Leishmania Mexicana promastigotes LmPfHT that are glucose transport deficient and complemented with the Plasmodium falciparum hexose transporter. Activity is measured by DNA content using SYBR green in vitro.
The target of experiment [3] is Glucose transporter (Leishmania mexicana) (UniProt O61059). Kind of experiment: ST_JUDE_LEISH: Cytotoxicity at 2uM final concentration against transgenic Leishmania Mexicana promastigotes LmGT2 that are glucose transport deficient and complemented with the L. Mexicana glucose transporter 2. Activity is measured by DNA content using SYBR green in vitro.

Chain of Solute carrier family 2, facilitated glucose transporter member 1 (Homo sapiens) (P11166 whole entry): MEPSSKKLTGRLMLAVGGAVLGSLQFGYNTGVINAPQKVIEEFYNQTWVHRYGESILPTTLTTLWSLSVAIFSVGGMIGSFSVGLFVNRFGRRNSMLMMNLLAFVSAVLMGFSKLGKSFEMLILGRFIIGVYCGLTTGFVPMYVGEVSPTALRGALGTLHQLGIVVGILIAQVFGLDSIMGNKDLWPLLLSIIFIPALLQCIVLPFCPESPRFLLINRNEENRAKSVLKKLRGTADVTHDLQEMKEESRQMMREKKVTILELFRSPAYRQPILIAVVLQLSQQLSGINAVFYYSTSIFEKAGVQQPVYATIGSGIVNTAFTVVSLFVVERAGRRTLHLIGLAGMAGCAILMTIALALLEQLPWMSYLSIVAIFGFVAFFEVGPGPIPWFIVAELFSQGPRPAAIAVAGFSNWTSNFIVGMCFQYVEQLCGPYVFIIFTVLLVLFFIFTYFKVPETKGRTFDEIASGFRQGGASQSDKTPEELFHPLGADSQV

As a reminder, the inhibition is the change of the read-out against control, counted positive when it falls. Take `O=C1CCCN1CCCNCc1cccc(-c2cccc(-c3nc4cc(F)ccc4[nH]3)c2)c1`: the inhibition amounted to 0.85% in experiment [1], 1.31% in experiment [2] and 0.04% in experiment [3].

For `CC(=O)N[C@H](C(=O)Nc1ccc(-c2ccc(-c3nc4cc(C(F)(F)F)ccc4[nH]3)s2)cc1)C(C)C`, the inhibition in experiment [1] amounted to 5.68%; in experiment [2], 5.3%; in experiment [3], 4.22%.

`CCNc1cc(C(=O)N[C@@H](Cc2ccccc2)[C@H](O)CNC2CCC(C)(C)CC2)cc(N2CCCCS2(=O)=O)c1`: the inhibition in experiment [1] is 3.16%; in experiment [2] it was 1.73%; in experiment [3], 1.22%.

Regarding `CC(C)CC(=O)N1CCNC[C@@H]1C(=O)NCc1ccc(Cl)c(Cl)c1`, the inhibition worked out at 2.93% in experiment [1], 1.04% in experiment [2] and 3.02% in experiment [3].

With `N=C(N)Nc1ccc(CCc2ccc(NC(=N)N)cc2)cc1`, the inhibition in experiment [1] worked out at 4.14%; in experiment [2], 4.16%; in experiment [3], 2.91%.

For `O=S(=O)(Nc1cccc(CCN2CCC(N3CCCCC3)CC2)c1)c1cccc2cccnc12`, the figures for the inhibition in experiment [1], in experiment [2] and in experiment [3] were 0.25%, 0.35% and -2.07%, respectively.

Regarding `Cc1nn(-c2ccnc3cc(Cl)ccc23)c(C)c1C(=O)NCc1cc(Cl)cc(Cl)c1`, the figures for the inhibition in experiment [1], in experiment [2] and in experiment [3] were 0.16%, -0.98% and 1.27%, respectively.

For `CCc1cccc(OCC2CCCN(c3ccc(C(=O)NC4CC4)cn3)C2)c1` (centres undefined), the inhibition is 4.71% in experiment [1], 3.55% in experiment [2] and 3.3% in experiment [3].

`N[C@@H](CCNCc1ccc(-c2cccnc2)cc1)Cc1ccc(F)c(F)c1`: the inhibition in experiment [1] was 0.43%; in experiment [2] it was 0.41%; in experiment [3] it was 0.4%.

As to `O=C(/C=C/c1ccc(CNCCN2CCOCC2)cc1)NCCc1ccccc1`, the inhibition is 0.21% in experiment [1], -1% in experiment [2] and 0.2% in experiment [3].

Consider `Cc1ccc2[nH]c(-c3ccccc3N)cc2c1`, for which the inhibition is 3.92% in experiment [1], 4.5% in experiment [2] and 4.49% in experiment [3].

Take `CCOc1c(CNCCCNc2nc3ccccc3[nH]2)cc(Br)cc1OC`: the inhibition is 2.6% in experiment [1], -3.13% in experiment [2] and 4.2% in experiment [3].

Regarding `COc1ccc2nccc([C@@H](O)CN3CCC(NC(=O)c4cccc(-c5cc(C)no5)c4)CC3)c2c1`, the inhibition was 1.35% in experiment [1], 0.14% in experiment [2] and 0.08% in experiment [3].

On to `CCc1c(C)c(C#N)c2nc3ccccc3n2c1NCc1ccco1`, for which the figures for the inhibition in experiment [1], in experiment [2] and in experiment [3] were 4.43%, 4.23% and 2.13%, respectively.

In the case of `O=C(/C=C/c1ccc(Cl)cc1)NCCCCCN1CCCC(C(=O)Nc2cccc(Cl)c2)C1` (centres undefined), the values for the inhibition in experiment [1], in experiment [2] and in experiment [3] were 2.85%, 2.1% and 3.91%, respectively.

For the compound `Cc1cnccc1/C=C/c1cccc(OCCCN2CCc3ccc(S(C)(=O)=O)cc3CC2)c1`, the inhibition in experiment [1] came to 2.21%; in experiment [2] it was 2.58%; in experiment [3], 2.19%.

As for `Cc1ccc(C(=O)N2CCN(Cc3nccs3)CC2)cc1`, the inhibition is 1.23% in experiment [1], -0.14% in experiment [2] and -0.27% in experiment [3].

`Nc1cccc(CNCc2cccc(-c3cccc(-c4nc5ccccc5[nH]4)c3)c2)c1`: the inhibition is -1.07% in experiment [1], 1.34% in experiment [2] and -0.53% in experiment [3].

Regarding `NC1CCN(CCNCc2cccc(-c3ccc(-c4nc5cc(C(F)(F)F)ccc5[nH]4)cc3)c2)C1` (centres undefined), the values for the inhibition in experiment [1], in experiment [2] and in experiment [3] were 2.65%, 1.4% and 2.67%, respectively.

With `COc1ccc(O)c(Cc2cnc3nc(N)nc(N)c3c2C)c1`, the inhibition is 12.3% in experiment [1], 11.2% in experiment [2] and 11.4% in experiment [3].

On to `CC(=O)N(Cc1nc(-c2cc(C(F)(F)F)cc(C(F)(F)F)c2)cs1)c1c(C)cccc1C`, for which the inhibition in experiment [1] was 4.36%; in experiment [2] it was 4.86%; in experiment [3], 4.36%.

Consider `Cc1cc(OCCCN2CCC(NS(=O)(=O)c3ccc(C(F)(F)F)cc3)CC2)c2ccccc2n1`, for which the values for the inhibition in experiment [1], in experiment [2] and in experiment [3] were 1.59%, 0.36% and 0.63%, respectively.

Turning to `CS(=O)(=O)CCNCc1cccc(-c2ccc3c(Nc4ccc(Oc5ccccc5)cc4)ccnc3c2)c1`, the inhibition in experiment [1] was 0.35%; in experiment [2], -0.06%; in experiment [3], 1.33%.

Consider `O=c1cc(NCCCN(Cc2cc3c(Cl)cc(Cl)cc3[nH]2)Cc2cc3c(Cl)cc(Cl)cc3[nH]2)[nH]c2ccccc12`, for which the figures for the inhibition in experiment [1], in experiment [2] and in experiment [3] were 9.06%, 9.4% and 7.31%, respectively.

`CN1CCN(c2ccnc3ccc(NC(=O)Nc4ccc(-c5ccncc5)c(C(F)(F)F)c4)cc23)CC1`: the inhibition in experiment [1] was determined as 11.3%; in experiment [2], 9.91%; in experiment [3], 10.6%.

`Cc1cc(Nc2ncc(C#N)c(Nc3ccccc3C(N)=O)n2)ccc1N1CCN(C)CC1`: the inhibition in experiment [1] was 79.2%; in experiment [2], 78.8%; in experiment [3], 65.4%.

For `CCNc1cc(C(=O)N[C@@H](Cc2ccccc2)[C@H](O)CNCCC(C)(C)C)c(F)c(N2CCCCS2(=O)=O)c1`, the inhibition was 6.09% in experiment [1], -0.44% in experiment [2] and 0.33% in experiment [3].

In the case of `COc1ccc(-c2nonc2NC(=O)c2cccc(C)c2)cc1OC`, the inhibition is 11.9% in experiment [1], 10.7% in experiment [2] and 10.1% in experiment [3].

Regarding `O=C(NCCc1ccccc1F)c1cc(Br)cc(N2CCN(c3ccncc3)CC2)c1`, the results for the inhibition in experiment [1], in experiment [2] and in experiment [3] were 0.33%, 2.34% and -0.08%, respectively.

Take `COc1cccc(C2CCN(CCN3CCC(CNC(=O)c4ccc(-c5ccc(C(F)(F)F)cc5)cc4)CC3)CC2)c1`: the figures for the inhibition in experiment [1], in experiment [2] and in experiment [3] were -0.53%, 1.07% and 1.17%, respectively.

As to `Fc1ccc2[nH]c(-c3ccc(-c4ccc(CN5CCN(CCN6CCOCC6)CC5)cc4)cc3)nc2c1`, the inhibition in experiment [1] stood at 5.88%; in experiment [2], 4.38%; in experiment [3], 1.45%.

`CCN1CCN(c2cc(C)c3cc(NC(=O)c4cccc(OC)c4)ccc3n2)CC1`: the inhibition in experiment [1] is 15.2%; in experiment [2], 15.3%; in experiment [3], 13.7%.

`Cc1cccc(C(=O)Nc2ccnc(N(C)CCCN(C)Cc3cccc(C#N)c3)c2)c1`: the inhibition in experiment [1] is 5.76%; in experiment [2], 4.86%; in experiment [3], 2.02%.
